An excerpt weighted towards active compounds, which were near 3.6% of everything screened.
TSHR agonist: activates the human thyroid stimulating hormone receptor | P16473 | HEK293-CNG-TSHR cells (CNG channel as cAMP sensor), membrane potential dye, cAMP | Potency, µM (titrated, usually from 57.1 µM), most hits filed as activators | actives 0.48% (n = 73,000); active means well fitted activation curve with a large enough effect in the main read-out, with a control signal flat, not every such curve was filed as active; inconclusive means small, poorly fitted or top-dose-only effect, or a change in a side signal; inactive means no such curve, though single readings can be large or run the other way; reference of the percent scale not stated here;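 further: the control signal comes from parental cells without the receptor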
Target sequence (P16473 whole entry, looked up): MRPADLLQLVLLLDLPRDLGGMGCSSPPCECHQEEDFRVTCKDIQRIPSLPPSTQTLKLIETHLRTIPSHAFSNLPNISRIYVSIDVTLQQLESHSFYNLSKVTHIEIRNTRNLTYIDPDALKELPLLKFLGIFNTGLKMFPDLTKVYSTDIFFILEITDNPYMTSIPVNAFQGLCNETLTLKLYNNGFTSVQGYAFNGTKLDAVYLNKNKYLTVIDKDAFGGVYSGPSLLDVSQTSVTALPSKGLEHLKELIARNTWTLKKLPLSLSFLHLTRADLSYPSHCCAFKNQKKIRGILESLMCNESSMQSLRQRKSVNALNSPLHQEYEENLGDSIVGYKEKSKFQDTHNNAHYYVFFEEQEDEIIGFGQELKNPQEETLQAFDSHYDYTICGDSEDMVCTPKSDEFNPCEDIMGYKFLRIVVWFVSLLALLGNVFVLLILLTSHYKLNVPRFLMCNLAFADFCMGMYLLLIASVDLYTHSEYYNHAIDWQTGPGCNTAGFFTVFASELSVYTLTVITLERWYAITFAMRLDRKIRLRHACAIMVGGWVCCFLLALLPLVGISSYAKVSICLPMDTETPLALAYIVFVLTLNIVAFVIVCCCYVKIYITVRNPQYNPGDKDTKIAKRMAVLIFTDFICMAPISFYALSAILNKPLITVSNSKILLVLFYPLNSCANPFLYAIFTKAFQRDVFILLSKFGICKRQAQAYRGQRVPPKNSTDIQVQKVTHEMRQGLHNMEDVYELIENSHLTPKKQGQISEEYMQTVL
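cAMP rise detected as CNG-channel membrane depolarization by fluorescent dye (emission 590 nm), 30 min after compound, following 60 min dye loading containing 100 uM RO 20-1724 at room temperature. Cells: TSHR/CNG HEK 293, with parental CNG HEK 293 as control.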
ERK AVP inh: blocks ERK signaling stimulated by vasopressin; HEK293-V1b, vasopressin-stimulated pERK AlphaScreen; Potency, µM (titrated, usually from 57.5 µM), most hits filed as inhibitors; actives 0.99% (n = 72,000); AID 995; further: nearly all actives have a fitted effect of over 55% in size
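qHTS, compounds titrated on V1b-expressing HEK293 cells. Preincubation 30 min at 37C, vasopressin 25 nM for 5 min, lysis 10 min, bead incubation 5 hr at room temperature.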
CRE-bla Fsk: alters forskolin-stimulated CRE reporter signaling in CHO cells; actives 2.5% (n = 71,000); CHO CRE-bla reporter (cAMP response element driving beta-lactamase), forskolin EC10, beta-lactamase ratio; Potency, µM (highest dose often 38.2 µM), usual class: activators; active means well fitted activation curve with a large enough effect in the signal ratio, with a control signal flat, not every such curve was filed as active; inconclusive means small, poorly fitted or top-dose-only effect, or effect the other way, or a change in a side signal; the % refers to the signal ratio
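Modulation of forskolin signalling: compounds in titration series added with EC10 NKH 477 to CHO cells carrying a CRE-driven beta-lactamase reporter, 3 h, 37C. CCF4 FRET ratio (460/530 nm, ex 405 nm) gives %activity and AC50.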
IkB sig inh: suppresses IkB signaling in ABC-DLBCL reporter cells; ABC-DLBCL IkBa-CBG/CBR dual luciferase ratio, 4 h; response scale: scaled: untreated 0%, proteasome inhibitor 100%; Potency, µM (titrated, usually from 57.1 µM); actives 0.04% (n = 110,000); AID 445; active means well fitted curve in the direction sought with a large enough effect in the signal ratio, not every such curve was filed as active; inconclusive means small, poorly fitted or top-dose-only effect, or a change in a side signal; the % refers to the signal ratio;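 further: the direction sought is a rising ratio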
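In this assay, an IκBα–CBG68 fusion accumulates when IKK-driven degradation is blocked; native CBR normalizes for cell number. OCI-Ly3 cells were treated 4 h with compound and doxycycline, then green and red light read after Chroma-Glo addition.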
HEK293 cAMP cs: counter-screen for TSHR agonists: cAMP increase in parental HEK293 | AID 938 | Potency, µM (highest dose often 57.1 µM), actives largely listed as activators | parental HEK293 CNG cAMP sensor, membrane potential fluorescence | actives 2.5% (n = 73,000); further: nearly all actives have a fitted effect of over 55% in size
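Counterscreen for endogenous-receptor signalling: CNG-channel HEK 293 cells report cAMP rise by membrane depolarization. After 60 min dye equilibration with 100 uM RO 20-1724, compounds incubated 30 min before bottom-read fluorescence at 590 nm.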
Of the large screens only hits and unclear results are named; the others gave an inactive call; ! = not confirmed by another sample. Unless noted, the call rests on the fitted dose curve; in most records, active means well fitted curve in the direction sought with a large enough effect; inconclusive means small, poorly fitted or top-dose-only effect, or another doubt; inactive means no such curve, though single readings can be large; an effect the other way counts as inactive or inconclusive.

COC(=O)c1cn(CCOc2ccccc2)c2ccccc12	TSHR agonist inconclusive, HEK293 cAMP cs 20µM
COc1cc(-c2ccc(=O)[nH]n2)ccc1OC(F)F	ERK AVP inh inconclusive, CRE-bla Fsk 16µM!
COc1cccc(N2CCN(Cc3cccc(Cl)c3)CC2)c1	TSHR agonist 25µM
O=C(c1cc2ccccc2oc1=O)N1CCC2(CC1)OCCO2	none
CC(C)C(=O)c1cn(Cc2ccccc2C#N)c2ccccc12	TSHR agonist inconclusive, HEK293 cAMP cs 25µM
C=C1C2CC[C@@]3(C)C(c4ccoc4)OC(=O)C[C@@]13OC1CC(=O)C(C)(C)C(C(OC(C)=O)C(=O)OC)[C@@]12C (stereo partly specified)	none (no result: TSHR agonist, CRE-bla Fsk, IkB sig inh, HEK293 cAMP cs)
CC(C)OS(C)(=O)=O	none
Cc1cccc(Cn2cccc(C(=O)Nc3nc4ccccc4s3)c2=O)c1	none (no result: TSHR agonist, ERK AVP inh, CRE-bla Fsk, HEK293 cAMP cs)
O=C(O)c1cc2ccccc2oc1=O	TSHR agonist inconclusive, HEK293 cAMP cs 20µM (no result: ERK AVP inh)
C[C@@]12CCC3C(CCC4=CC(=O)CC[C@]43C)C1CCC2O (stereo partly specified)	ERK AVP inh 32µM (no result: TSHR agonist, CRE-bla Fsk, IkB sig inh, HEK293 cAMP cs)
CN(C(=O)c1ccco1)C1(c2ccccc2Cl)CCCCC1=O (stereo unspecified)	TSHR agonist inconclusive, HEK293 cAMP cs 20µM
CC(=O)OC1C2C(OC(=O)Cc3ccccc3)C(C)CC2(OC(C)=O)C(=O)/C(C)=C/C2C(CC[C@@]13CO3)C2(C)C (stereo partly specified)	none (no result: TSHR agonist, CRE-bla Fsk, IkB sig inh, HEK293 cAMP cs)
Oc1c(Cl)c(Cl)c(Cl)c(Cl)c1Cl	TSHR agonist inconclusive, CRE-bla Fsk inconclusive, IkB sig inh inconclusive, HEK293 cAMP cs 32µM
Cc1ccc2c(c1)C(c1ccccc1)NCC(=O)N2 (stereo unspecified)	none
CN(C(=O)Cc1ccccc1)[C@H](CN1CCCC1)c1ccccc1	TSHR agonist inconclusive, HEK293 cAMP cs 32µM
O=C(Oc1ccc2ccc(OC(=O)N3CCOCC3)cc2c1)N1CCOCC1	TSHR agonist inconclusive, HEK293 cAMP cs inconclusive
C[CH2][Hg][S]c1ccccc1C(=O)O	ERK AVP inh 10µM (no result: TSHR agonist, CRE-bla Fsk, IkB sig inh, HEK293 cAMP cs)
N#Cc1ccc(CN2CCCC3(CCN(C(=O)Oc4ccccc4)CC3)C2)cc1	TSHR agonist inconclusive, HEK293 cAMP cs 16µM
CN1CC[C@@]2(CCCN(C(=O)c3ccco3)C2)C1	none
O=C1OCCN1P(=O)(c1ccccc1)c1ccccc1	none
CC(C)=CCCC1(C)C=Cc2c(O)c3c(c(CC=C(C)C)c2O1)OC12C(=CC4CC1C(C)(C)OC2(C/C=C(/C)C(=O)O)C4O)C3=O (stereo unspecified)	ERK AVP inh 5µM (no result: TSHR agonist, CRE-bla Fsk, IkB sig inh, HEK293 cAMP cs)
O=C1CCO1	TSHR agonist inconclusive
O=P(c1ccccc1)(c1ccccc1)N1CC2(CC2)CC(O)(c2ccccc2)C1 (stereo unspecified)	TSHR agonist inconclusive, HEK293 cAMP cs 0.79µM (no result: IkB sig inh)
CCn1nc(-c2cccs2)nc2c(=O)n(C)c(=O)nc1-2	TSHR agonist inconclusive, CRE-bla Fsk inconclusive, IkB sig inh inconclusive, HEK293 cAMP cs 3.2µM
CC1=C(O)C(=O)C=C2C1=CC=C1[C@]2(C)CC[C@@]2(C)C3C[C@](C)(C(=O)O)CC[C@@]3(C)CC[C@@]12C (stereo partly specified)	ERK AVP inh 32µM (no result: TSHR agonist, CRE-bla Fsk, IkB sig inh, HEK293 cAMP cs)
O=C(c1ccc2c(=O)n(Cc3ccc4c(c3)OCO4)c(=S)[nH]c2c1)N1CCC2(CC1)OCCO2	ERK AVP inh inconclusive
CN(C(=O)Cc1ccc(Cl)c(Cl)c1)[C@H](CN1CCCC1)c1ccccc1	TSHR agonist inconclusive, CRE-bla Fsk inconclusive, IkB sig inh inconclusive, HEK293 cAMP cs 32µM
O=C(Oc1ccccc1)N1CCC2(CCCN(Cc3ccccc3)C2)CC1	TSHR agonist inconclusive, HEK293 cAMP cs inconclusive
FC(Cl)(Cl)Cl	none
O=C(Nc1ccc(Br)cc1C(=O)c1ccccc1Cl)c1ccc(Br)cc1	none (no result: TSHR agonist, ERK AVP inh, CRE-bla Fsk, HEK293 cAMP cs)
CCNC(=O)[C@@H]1O[C@@H](n2cnc3c(N)ncnc32)[C@@H](O)[C@H]1O	TSHR agonist inconclusive, IkB sig inh inconclusive, HEK293 cAMP cs 0.16µM
COc1cc2c(C(=O)N3CCN(C)CC3)c(C)n(C)c2cc1Br	TSHR agonist inconclusive, HEK293 cAMP cs 20µM
O=C(O)c1ccccc1-c1c2cc(Br)c(=O)cc-2oc2[c]([Hg])c(O)c(Br)cc12	ERK AVP inh 16µM!
O=C(Oc1ccccc1)N1CCC[C@@]2(CCN(Cc3cc(C(F)(F)F)cc(C(F)(F)F)c3)C2)C1	TSHR agonist inconclusive, CRE-bla Fsk inconclusive, HEK293 cAMP cs 16µM
CC1=NN(c2ccccc2)C(=O)[C@@H]1N=Nc1ccc([As](=O)(O)O)c(O)c1	CRE-bla Fsk inconclusive
CN1[C@@H]2CC[C@H]1CC(O[C@@H](c1ccccc1)c1ccccc1N)C2 (stereo partly specified)	none
C=C1N2CCC(CC2)C1(O)c1ccccc1C (stereo unspecified)	none
CC(C)Cn1cc(C(=O)N2CCC3(CC2)OCCO3)c2c3ccccc3n(C)c2c1=O	none
c1ccc(P(c2ccccc2)c2ccccc2)cc1	none
O=C(Nc1ccc([As](=O)(O)O)cc1)Nc1cccc(Cl)c1Cl	none
C(=C/c1ccccc1)/CN1CCN(CCOC(c2ccccc2)c2ccccc2)CC1	TSHR agonist 32µM, ERK AVP inh inconclusive, CRE-bla Fsk inconclusive, IkB sig inh inconclusive
COc1cc(C2c3cc4c(cc3C(O)C3COC(=O)C23)OCO4)cc(OC)c1O (stereo unspecified)	none (no result: TSHR agonist, CRE-bla Fsk, IkB sig inh, HEK293 cAMP cs)
CCc1c(C(=O)OC)ncc2[nH]c3cc(OC)c(OC)cc3c12	ERK AVP inh inconclusive, CRE-bla Fsk 2.5µM (no result: TSHR agonist)
CN1CCN(C(=O)COc2ccc3ccccc3c2Br)CC1	CRE-bla Fsk 2.5µM
CNc1ccccc1C(=O)O	none (no result: TSHR agonist, CRE-bla Fsk, IkB sig inh, HEK293 cAMP cs)
COC(=O)c1c(C)oc2ccc(OC(=O)N3CCOCC3)cc12	TSHR agonist 25µM
O=c1[nH]c2ccccc2n1CCCN1CCC(n2c(=O)[nH]c3cc(Cl)ccc32)CC1	TSHR agonist inconclusive, ERK AVP inh inconclusive, HEK293 cAMP cs 16µM!
COC(=O)[C@@]1(Cc2ccccc2)[C@H]2c3cc(C(=O)N(C)C)n(C)c3C[C@H]2CN1C(=O)c1ccccc1	TSHR agonist inconclusive, HEK293 cAMP cs 25µM (no result: IkB sig inh)
O=C(O)CN1CCN(CC(=O)O)CC(=O)[O][Hg][O]C(=O)C1	IkB sig inh 4µM
Nc1cccc2c(N)cccc12	TSHR agonist inconclusive, IkB sig inh inconclusive
c1ccc([C@H]2CNCc3ccccc32)cc1	CRE-bla Fsk inconclusive
CCN(CC)c1ncnc2c1ncn2[C@@H]1O[C@@H](COP(=O)(O)OP(=O)(O)C(Br)(Br)P(=O)(O)O)[C@H](O)[C@@H]1O	none
CN1[C@@H]2CC[C@H]1CC(OC(c1ccc(F)cc1)c1ccc(F)cc1)C2 (stereo partly specified)	TSHR agonist inconclusive, CRE-bla Fsk inconclusive, IkB sig inh inconclusive, HEK293 cAMP cs 32µM
